According to PubChem BioAssay (EPA / NIEHS):
The source made the active and inactive calls. How the source made its calls: active means hit-call score of the fitted dose curve at least 0.9, where 1 is the maximum; inactive means score below 0.9.

read-out: Interleukin 17F (IL17F), IL17F (gene 112744); experiment: BSK_BT_xIL17F: BioMAP Diversity Plus: BT Assay for Interleukin 17F (IL17F) Biomarker Activity (AID 2284243); details: primary human B cells with PBMC
Procedure: BSK_BT is a cell-based, multiplexed-readout assay that uses B cell and peripheral blood mononuclear cells, a human vascular primary cell co-culture, with measurements taken at 24 hours after chemical dosing in a microplate: 96-well plate.BSK_BT_xIL17F is an assay component measured in the BSK_BT assay. It measures secreted IL-17F related to regulation of gene expression using LumineX xMAP technology.Data from the assay component BSK_BT_xIL17F was analyzed at the endpoint, BSK_BT_xIL17F, in the positive analysis fitting direction relative to DMSO as the negative control and baseline of activity. Using a type of cytokine quantitation reporter, gain or loss-of-signal activity can be used to understand protein changes. To generalize the intended target to other relatable targets, this assay endpoint is annotated to the 'cytokine' intended target family, where the subfamily is 'interleukins'.
The levels of cell surface (or secreted, indicated by the prefix "s") biomarker endpoints were measured by ELISA. Overt cytotoxicity to cells in confluent adherent cultures (all systems other than the BT system) was assessed by measuring total protein levels using sulforhodamine B (SRB) staining in parallel cultures at the time of biomarker measurements, indicated as SRB endpoints. For proliferation assays for adherent cell types, individual cell types are cultured at sub-confluence and relative cell numbers quantified by SRB staining at time points optimized for each system (48 h: 3C and CASM3C systems; 72 h: BT and HDF3CGF systems; 96 h: SAg system). SRB was performed by staining cells with 0.1% SRB after fixation with 10% TCA and reading wells at 560 nm.Viability and proliferation of PBMC (T cells) was quantified by Alamar Blue reduction for the SAg and BT systems. For PBMC viability (referred to as PBMC Cytotoxicity within the assay endpoint names), cells were plated (75,000/well in a 96-well plate) and then chemical samples added for 1 h before addition of activators, SEB and TSST-1 (20 ng/mL final concentration each). Cells were incubated for 90 h. Then, Alamar Blue (20 uL/well) (Invitrogen, Cat DAL1100) was added for 6 h, and the plates were read with a fluorescence microplate reader at 546/580 nm (excitation/emission). For PBMC proliferation, cells were plated and activated as above but incubated for only 16 h prior to addition of Alamar Blue. Plates were read after 6 h.

AC50, active:
C=CCOc1c(Br)cc(Br)cc1Br 26.8 µM, C/C=C\C/C=C/CCCCCCCCOC(C)=O 25.5 µM, O=C(Cl)c1cc(C(=O)Cl)cc(C(=O)Cl)c1 29.5 µM, O=C(Nc1ccccc1SSc1ccccc1NC(=O)c1ccccc1)c1ccccc1 9.15 µM, CCCCCCCCCCCCCCCC[N+](C)(C)CC 2.28 µM, c1ccc2c(c1)ccc1ncccc12 20 µM, C=CC(=O)OCC(Br)CBr (configuration not stated) 15.4 µM, CC(C)(c1cc(Br)c(OCCO)c(Br)c1)c1cc(Br)c(OCCO)c(Br)c1 23.8 µM, c1ccc(-c2ccccn2)nc1 27.6 µM, C#CC1(O)CC[C@H]2[C@@H]3CCC4=CCCC[C@@H]4[C@H]3CC[C@@]21C (some centres not stated) 28.6 µM, COCc1c(C(C)C)nc(C(C)C)c(/C=C/[C@@H](O)C[C@@H](O)CC(=O)O)c1-c1ccc(F)cc1 0.57 µM, CCCCC/C=C\C/C=C\CCCCCCCC(=O)OC 25.2 µM, O=c1c2ccccc2oc2ccccc12 3.97 µM, C=CC=CC=CCCCCC 7.28 µM

outcome, inactive:
CC1OC1C1CCC2(C)OC2C1 (configuration not stated), CCCCNc1ccc(NCCCC)c2c1C(=O)c1ccccc1C2=O, CCO[Si](CCCN=C=O)(OCC)OCC, CC(C)C(=O)C(C)C, CCOc1nc(F)cc2nc(S(=O)(=O)Nc3c(Cl)cccc3C(=O)OC)nn12, N#[N+]c1ccc2c(S(=O)(=O)[O-])cccc2c1O, COc1ccc2nc(N)sc2c1, CCCCC(CC)COC(=O)c1ccccc1O (configuration not stated), C=CCOCC(O)CCl (configuration not stated), S=C(NC1CCCCC1)NC1CCCCC1, CCCCCCCCc1ccc(Nc2ccc(CCCCCCCC)cc2)cc1, c1ccc2c(c1)ccc1cc3c(ccc4ccccc43)cc12, O=Nc1ccc(O)cc1
